# Experimental data: PubChem BioAssay (EPA / NIEHS)
# Records with an inconclusive call do not appear. The source made the active and inactive calls. The calls were made as follows: active = hit-call score of the fitted dose curve at least 0.9, where 1 is the maximum; inconclusive = response in the unintended direction; inactive = score below 0.9.
# Tests used:
# [1] = target: Cellular tumor antigen p53 (Homo sapiens) (UniProt P04637); assay: TOX21_p53_BLA_p2_ratio: Tox21 HCT-116 p53 Agonism Beta-lactamase Assay, Ratio, Phase 2 (AID 2283592)
# Procedure, shortened: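 Readout: blue/green (460/530 nm) FRET emission ratio after 2 h CCF4-AM loading at room temperature, excitation 405 nm. HCT116 p53 bla cells, 16 h compound exposure at 37C, 5% CO2; agonist direction fitted against DMSO baseline.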
# [2] = TOX21_p53_BLA_p4_viability: Viability Assessment in the Tox21 HCT-116 p53 Agonism Beta-lactamase Assay, Phase 4 (AID 2283597);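 also: hits lower the luminescence signal meaning cytotoxicity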
# Procedure, shortened: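 ATP content by CellTiter-Glo luminescence, 30 min RT, read after the beta-lactamase ratio step. Cells: HCT116, 4000/well, compound added after 5 h, exposure 16 h at 37C. Signal loss = reduced viability.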
# [3] = target: Cellular tumor antigen p53 (Homo sapiens) (UniProt P04637); assay: TOX21_p53_BLA_p5_ratio: Tox21 HCT-116 p53 Agonism Beta-lactamase Assay, Ratio, Phase 5 (AID 2283599)
# Procedure, shortened: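 Beta-lactamase reporter ratio (blue 460 nm over green 530 nm, 405 nm excitation) after 2 h CCF4-AM loading, in HCT-116 cells exposed 16 h at 37 C to compounds pinned at 217-fold dilution. Increases relative to DMSO baseline scored.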
# [4] = TOX21_p53_BLA_p5_viability: Viability Assessment in the Tox21 HCT-116 p53 Agonism Beta-lactamase Assay, Phase 5 (AID 2283600)
# Procedure, shortened: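 ATP luminescence (CellTiter-Glo, 30 min, RT) served as the viability read-out, with loss of signal indicating cytotoxicity. Compounds in DMSO were pinned at a 217-fold dilution onto 4000 cells/well and incubated 16 h, 37C.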
# [5] = target: Cellular tumor antigen p53 (Homo sapiens) (UniProt P04637); assay: TOX21_p53_BLA_p4_ratio: Tox21 HCT-116 p53 Agonism Beta-lactamase Assay, Ratio, Phase 4 (AID 2283601)
# Procedure, shortened: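 Signal is the blue/green (460nm/530nm) ratio of cleaved versus uncleaved CCF4-AM substrate, read after 2 h substrate loading. Cells were HCT116 carrying the p53-responsive beta-lactamase reporter, dosed 16 h at 37C, 5% CO2; CellTiter-Glo measured in parallel.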
# [6] = target: Cellular tumor antigen p53 (Homo sapiens) (UniProt P04637); assay: TOX21_p53_BLA_p3_ratio: Tox21 HCT-116 p53 Agonism Beta-lactamase Assay, Ratio, Phase 3 (AID 2283596)
# Procedure, shortened: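 Cells were seeded at 4000/well, rested 5 h at 37C, then dosed with DMSO compound solutions (217-fold dilution) for 16 h. CCF4-AM substrate was loaded for 2 h at room temperature, and the 460/530 nm emission ratio was fitted for gain of signal versus DMSO.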
# Chain of Cellular tumor antigen p53 (Homo sapiens) (P04637 whole entry, looked up): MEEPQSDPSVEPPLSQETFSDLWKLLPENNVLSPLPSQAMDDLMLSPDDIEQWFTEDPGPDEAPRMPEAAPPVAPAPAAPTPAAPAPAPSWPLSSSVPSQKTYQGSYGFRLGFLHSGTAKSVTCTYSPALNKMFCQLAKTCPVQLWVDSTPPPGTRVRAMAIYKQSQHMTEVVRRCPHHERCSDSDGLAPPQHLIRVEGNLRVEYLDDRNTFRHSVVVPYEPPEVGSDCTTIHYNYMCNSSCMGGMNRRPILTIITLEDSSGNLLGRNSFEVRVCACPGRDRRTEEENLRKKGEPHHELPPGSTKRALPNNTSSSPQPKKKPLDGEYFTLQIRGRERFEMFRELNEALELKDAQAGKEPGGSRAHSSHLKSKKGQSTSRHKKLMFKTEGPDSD
structure (smiles),measurement,setting,value
c1ccc2nccnc2c1,outcome,[1],inactive
same,outcome,[2],inactive
same,outcome,[3],inactive
same,outcome,[4],inactive
same,outcome,[5],inactive
O=C1CC[C@H](C(=O)N2CCCCC2)N1,outcome,[1],inactive
same,outcome,[2],inactive
same,outcome,[3],inactive
same,outcome,[4],inactive
same,outcome,[5],inactive
COc1ccc(C=NNC(=O)c2ccncc2)c(C(=O)O)c1OC,outcome,[1],inactive
same,outcome,[2],inactive
same,outcome,[3],inactive
same,outcome,[4],inactive
CCCCCCCCCCCCCCCCCC(=O)OCCO,outcome,[1],inactive
same,outcome,[2],inactive
same,outcome,[3],inactive
same,outcome,[4],inactive
same,outcome,[5],inactive
CN1CCN(C(c2ccccc2)c2ccccc2)CC1,outcome,[1],inactive
same,outcome,[6],inactive
same,outcome,[5],inactive
CCC(C)(CN(C)C)OC(=O)c1ccccc1 (stereo not drawn),outcome,[1],inactive
same,outcome,[2],inactive
same,outcome,[3],inactive
Nc1nc(-c2ccc([N+](=O)[O-])cc2)cs1,outcome,[1],inactive
same,outcome,[2],inactive
same,outcome,[3],inactive
same,outcome,[4],inactive
same,outcome,[5],inactive
CN1CC(=O)N=C1N,outcome,[1],inactive
same,outcome,[2],inactive
same,outcome,[3],inactive
COc1ccc2c(c1OC)C(=O)O[C@@H]2[C@H]1c2c(cc3c(c2OC)OCO3)CCN1C,outcome,[1],inactive
same,outcome,[2],inactive
same,outcome,[3],inactive
same,outcome,[5],inactive
Cc1cccc(C)c1OCC(C)N (stereo not drawn),outcome,[1],inactive
same,outcome,[6],inactive
same,outcome,[5],inactive
Oc1ccc(C2CNCCc3c2cc(O)c(O)c3Cl)cc1 (stereo not drawn),outcome,[1],inactive
same,outcome,[2],inactive
same,outcome,[3],inactive
CCN1CCc2nc(N)oc2CC1,outcome,[1],inactive
same,outcome,[2],inactive
same,outcome,[3],inactive
same,outcome,[4],inactive
same,outcome,[5],inactive
COc1ccc(Nc2ccc(OC)cc2)cc1,AC50,[1],71.5 µM (active)
same,outcome,[6],inactive
same,AC50,[5],73.2 µM (active)
NNc1nnc(NN)c2ccccc12,outcome,[1],inactive
same,outcome,[2],inactive
same,outcome,[3],inactive
same,outcome,[4],inactive
same,outcome,[5],inactive
O=c1[nH][nH]c2ccccc12,outcome,[1],inactive
same,outcome,[6],inactive
same,outcome,[5],inactive
C#CCN[C@@H]1CCc2ccccc21,outcome,[1],inactive
same,outcome,[2],inactive
same,outcome,[3],inactive
same,outcome,[5],inactive
